Experiment in all cases: DAPPL (digital affinity profiling via proximity ligation, sequencing); 10 mM Tris-HCl pH 7.5, 50 mM NaCl, 1 mM DTT, 4% glycerol, room temperature, 30 min; GST-TFs on glutathione beads, 16-mer random dsDNA library, 0.1% formaldehyde crosslink after washing; high values mean tight binding
One experiment concerns the target T1, FEV (Homo sapiens, UniProt Q99581 1-238).
T1 sequence: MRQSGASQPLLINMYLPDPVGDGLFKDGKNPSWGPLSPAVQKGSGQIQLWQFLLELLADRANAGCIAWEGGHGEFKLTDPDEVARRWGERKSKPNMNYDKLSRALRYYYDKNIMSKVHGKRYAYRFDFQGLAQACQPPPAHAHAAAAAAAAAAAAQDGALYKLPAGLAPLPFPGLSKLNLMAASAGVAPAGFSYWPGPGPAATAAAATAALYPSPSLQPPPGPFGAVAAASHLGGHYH
The note with it: protein: recombinant; tags: N-terminal GST; dsDNA, one strand shown. Summed up: (§1)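 In yeast, human transcription factors were expressed with a GST fusion, then pulled down on glutathione beads and given DNA barcodes. Pooled with a tag-only sample, they were exposed to 200 nmole of a 16-mer random double-stranded DNA library (Tris/NaCl/DTT/glycerol buffer, room temperature, 30 min), washed, crosslinked with 0.1% formaldehyde, proximity-ligated using BsaI/T4 ligase for 1 h at 37 °C, PCR-amplified and read on an Illumina NextSeq500. Each hexamer's frequency of reads for a factor, divided by the matching frequency for the tag-only sample, gives the binding signal.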

The target in a further experiment is ETV5 (Homo sapiens, UniProt P41161 1-510). The note with it: protein: recombinant; tags: N-terminal GST; dsDNA, one strand shown. The method, boiled down:
as §1

In another experiment the target is HSF1 (Homo sapiens, UniProt Q00613 1-529). Conditions: protein: recombinant; tags: N-terminal GST; chain copies: 3; dsDNA, one strand shown. Summed up: as §1
Another experiment deals with T2, SPIC (Homo sapiens, UniProt Q8N5J4 1-248).
T2 sequence: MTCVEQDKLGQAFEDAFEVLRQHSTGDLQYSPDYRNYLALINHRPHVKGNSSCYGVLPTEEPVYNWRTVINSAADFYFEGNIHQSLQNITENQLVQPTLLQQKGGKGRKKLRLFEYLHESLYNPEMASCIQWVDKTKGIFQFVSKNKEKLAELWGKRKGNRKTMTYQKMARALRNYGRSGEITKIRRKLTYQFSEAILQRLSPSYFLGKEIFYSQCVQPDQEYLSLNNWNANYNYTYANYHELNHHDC
Conditions: protein: recombinant; tags: N-terminal GST; dsDNA, one strand shown. The method, boiled down:
as §1

For the next experiment, the target named is ELF4 (Homo sapiens, UniProt Q99607 1-663). The note with it: protein: recombinant; tags: N-terminal GST; dsDNA, one strand shown. Summed up: as §1
The target in the next experiment is T3, ELK4 (Homo sapiens, UniProt P28324-2 1-405).
T3 sequence: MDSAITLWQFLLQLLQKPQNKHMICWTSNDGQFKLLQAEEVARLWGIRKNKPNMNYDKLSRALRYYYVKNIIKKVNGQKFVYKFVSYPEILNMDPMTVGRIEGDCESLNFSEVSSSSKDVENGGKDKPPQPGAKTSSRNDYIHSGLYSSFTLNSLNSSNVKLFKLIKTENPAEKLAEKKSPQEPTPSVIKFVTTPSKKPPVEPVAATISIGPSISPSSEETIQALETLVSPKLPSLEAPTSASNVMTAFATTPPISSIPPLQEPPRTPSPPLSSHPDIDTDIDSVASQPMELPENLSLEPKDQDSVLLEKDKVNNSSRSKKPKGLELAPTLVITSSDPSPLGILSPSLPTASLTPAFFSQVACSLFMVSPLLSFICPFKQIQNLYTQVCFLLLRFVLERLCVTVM
The note with it: protein: recombinant; tags: N-terminal GST; dsDNA, one strand shown. The method, boiled down: as §1

The target in another experiment is T4, ETV2 (Homo sapiens, UniProt O00321 1-342).
T4 sequence: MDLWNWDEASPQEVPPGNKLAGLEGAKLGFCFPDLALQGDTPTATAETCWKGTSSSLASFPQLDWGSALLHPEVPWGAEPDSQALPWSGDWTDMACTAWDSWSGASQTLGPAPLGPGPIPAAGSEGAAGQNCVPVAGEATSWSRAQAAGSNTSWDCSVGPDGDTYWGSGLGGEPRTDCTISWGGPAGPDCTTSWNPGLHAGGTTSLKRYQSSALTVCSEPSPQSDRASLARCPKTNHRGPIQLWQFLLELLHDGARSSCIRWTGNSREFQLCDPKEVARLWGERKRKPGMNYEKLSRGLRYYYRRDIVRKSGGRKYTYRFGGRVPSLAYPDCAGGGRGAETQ
The note with it: protein: recombinant; tags: N-terminal GST; dsDNA, one strand shown. The method, boiled down: as §1

For the next experiment, the target named is T5, ELF3 (Homo sapiens, UniProt P78545 1-371).
T5 sequence: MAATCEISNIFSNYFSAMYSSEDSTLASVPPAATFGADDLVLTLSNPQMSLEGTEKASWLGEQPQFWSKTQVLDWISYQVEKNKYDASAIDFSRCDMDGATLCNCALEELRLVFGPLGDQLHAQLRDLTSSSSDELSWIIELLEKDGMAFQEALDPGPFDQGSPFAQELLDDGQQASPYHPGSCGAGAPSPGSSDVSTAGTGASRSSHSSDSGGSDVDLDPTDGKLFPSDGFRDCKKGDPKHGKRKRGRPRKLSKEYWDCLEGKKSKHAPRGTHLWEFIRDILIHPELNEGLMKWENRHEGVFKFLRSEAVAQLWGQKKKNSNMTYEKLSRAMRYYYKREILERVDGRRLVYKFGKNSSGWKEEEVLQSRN
The note with it: protein: recombinant; tags: N-terminal GST; dsDNA, one strand shown. Summed up: as §1

For another experiment, the target named is CRX (Homo sapiens, UniProt O43186 1-299). The note with it: protein: recombinant; tags: N-terminal GST; dsDNA, one strand shown. The method, boiled down:
as §1

The next experiment deals with ETV1 (Homo sapiens, UniProt P50549 1-477). Conditions: protein: recombinant; tags: N-terminal GST; dsDNA, one strand shown. Summed up:
as §1

For another experiment, the target named is T6, ERF (Homo sapiens, UniProt P50548 1-548).
T6 sequence: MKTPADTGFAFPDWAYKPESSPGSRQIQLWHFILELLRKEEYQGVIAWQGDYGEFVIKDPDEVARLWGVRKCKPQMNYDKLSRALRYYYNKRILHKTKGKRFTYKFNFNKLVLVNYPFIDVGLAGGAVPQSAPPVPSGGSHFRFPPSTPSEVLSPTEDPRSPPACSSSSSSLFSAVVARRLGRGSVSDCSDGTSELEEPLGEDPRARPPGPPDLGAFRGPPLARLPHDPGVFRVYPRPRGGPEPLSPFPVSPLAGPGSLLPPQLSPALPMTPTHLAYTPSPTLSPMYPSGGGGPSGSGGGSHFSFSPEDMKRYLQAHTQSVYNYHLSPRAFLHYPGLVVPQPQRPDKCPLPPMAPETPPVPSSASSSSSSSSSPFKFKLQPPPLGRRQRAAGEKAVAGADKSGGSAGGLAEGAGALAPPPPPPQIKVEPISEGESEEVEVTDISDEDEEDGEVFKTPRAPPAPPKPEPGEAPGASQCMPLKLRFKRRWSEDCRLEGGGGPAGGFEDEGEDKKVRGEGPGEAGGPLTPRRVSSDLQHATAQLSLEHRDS
The note with it: protein: recombinant; tags: N-terminal GST; dsDNA, one strand shown. Summed up:
as §1

For a further experiment, the target named is T7, ETV3L (Homo sapiens, UniProt Q6ZN32 1-361).
T7 sequence: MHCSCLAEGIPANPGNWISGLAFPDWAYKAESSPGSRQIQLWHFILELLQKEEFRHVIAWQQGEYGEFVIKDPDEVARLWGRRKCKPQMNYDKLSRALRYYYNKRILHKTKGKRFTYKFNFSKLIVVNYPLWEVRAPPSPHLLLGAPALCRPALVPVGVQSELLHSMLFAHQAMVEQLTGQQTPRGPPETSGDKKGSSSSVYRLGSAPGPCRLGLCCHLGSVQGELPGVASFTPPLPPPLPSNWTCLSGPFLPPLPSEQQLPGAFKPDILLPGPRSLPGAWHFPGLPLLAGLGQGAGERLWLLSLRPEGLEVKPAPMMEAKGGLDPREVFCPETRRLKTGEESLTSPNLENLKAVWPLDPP
The note with it: protein: recombinant; tags: N-terminal GST; dsDNA, one strand shown. The method, boiled down:
as §1

The target in the next experiment is T8, ETS2 (Homo sapiens, UniProt P15036 1-469).
T8 sequence: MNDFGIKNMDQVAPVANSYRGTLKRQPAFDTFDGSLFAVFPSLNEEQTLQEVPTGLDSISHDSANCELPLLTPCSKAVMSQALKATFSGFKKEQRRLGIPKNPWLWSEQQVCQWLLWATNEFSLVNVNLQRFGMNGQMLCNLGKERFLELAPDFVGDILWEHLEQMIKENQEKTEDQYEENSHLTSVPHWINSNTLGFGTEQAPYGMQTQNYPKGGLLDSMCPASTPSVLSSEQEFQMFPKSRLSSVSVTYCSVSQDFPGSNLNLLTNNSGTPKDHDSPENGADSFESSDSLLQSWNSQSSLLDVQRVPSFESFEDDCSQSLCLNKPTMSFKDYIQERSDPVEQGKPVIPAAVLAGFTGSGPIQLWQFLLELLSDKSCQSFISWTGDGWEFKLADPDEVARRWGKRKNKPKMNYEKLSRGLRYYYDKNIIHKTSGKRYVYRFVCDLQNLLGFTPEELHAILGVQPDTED
The note with it: protein: recombinant; tags: N-terminal GST; dsDNA, one strand shown. Summed up:
as §1

The next experiment concerns the target T9, SPDEF (Homo sapiens, UniProt O95238 1-335).
T9 sequence: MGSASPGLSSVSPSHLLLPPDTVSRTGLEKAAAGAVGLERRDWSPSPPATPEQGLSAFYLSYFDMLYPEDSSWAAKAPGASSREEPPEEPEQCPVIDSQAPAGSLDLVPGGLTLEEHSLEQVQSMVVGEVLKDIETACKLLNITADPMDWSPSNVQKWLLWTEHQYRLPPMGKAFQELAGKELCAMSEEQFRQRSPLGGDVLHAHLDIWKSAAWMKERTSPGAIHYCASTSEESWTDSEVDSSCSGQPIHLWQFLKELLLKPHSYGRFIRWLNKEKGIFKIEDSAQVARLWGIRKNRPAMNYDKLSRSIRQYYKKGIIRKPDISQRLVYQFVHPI
Conditions: protein: recombinant; tags: N-terminal GST; dsDNA, one strand shown. The method, boiled down:
as §1

Another experiment addresses T10, ETV7 (Homo sapiens, UniProt Q9Y603 1-341).
T10 sequence: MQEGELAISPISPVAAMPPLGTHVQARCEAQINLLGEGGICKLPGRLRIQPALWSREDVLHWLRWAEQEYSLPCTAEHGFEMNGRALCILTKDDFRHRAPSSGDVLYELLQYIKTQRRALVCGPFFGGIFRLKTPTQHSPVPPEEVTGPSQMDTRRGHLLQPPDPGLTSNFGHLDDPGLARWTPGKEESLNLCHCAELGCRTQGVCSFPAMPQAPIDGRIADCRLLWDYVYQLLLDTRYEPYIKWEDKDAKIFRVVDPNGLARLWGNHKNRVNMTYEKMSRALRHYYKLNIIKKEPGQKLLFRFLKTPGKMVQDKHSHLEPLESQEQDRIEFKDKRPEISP
Conditions: protein: recombinant; tags: N-terminal GST; dsDNA, one strand shown. The method, boiled down: as §1

In the next experiment the target is T11, ELF5 (Homo sapiens, UniProt Q9UKW6-2 1-255).
T11 sequence: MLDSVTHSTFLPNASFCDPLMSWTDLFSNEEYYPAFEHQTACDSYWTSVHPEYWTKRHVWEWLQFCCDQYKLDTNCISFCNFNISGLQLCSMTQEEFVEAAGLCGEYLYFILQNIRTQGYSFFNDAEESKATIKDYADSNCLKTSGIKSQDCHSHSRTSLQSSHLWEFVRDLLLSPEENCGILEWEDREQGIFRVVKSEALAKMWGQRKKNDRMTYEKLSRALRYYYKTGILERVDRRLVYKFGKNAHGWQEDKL
The note with it: protein: recombinant; tags: N-terminal GST; dsDNA, one strand shown. The method, boiled down: as §1

The next experiment concerns the target T12, ETV3 (Homo sapiens, UniProt P41162-2 1-143).
T12 sequence: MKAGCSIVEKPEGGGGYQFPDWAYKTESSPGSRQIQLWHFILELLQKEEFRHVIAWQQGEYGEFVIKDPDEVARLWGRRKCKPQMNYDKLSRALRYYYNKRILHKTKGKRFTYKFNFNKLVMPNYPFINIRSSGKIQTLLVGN
The note with it: protein: recombinant; tags: N-terminal GST; dsDNA, one strand shown. Summed up:
as §1

For a further experiment, the target named is ETV6 (Homo sapiens, UniProt P41212 1-452). Conditions: protein: recombinant; tags: N-terminal GST; dsDNA, one strand shown. Summed up:
as §1

The values that follow come from article PMC7862700, “An all-to-all approach to the identification of sequence-specific readers for epigenetic DNA modifications on cytosine”.

ETV1, sequence (P50549 whole entry): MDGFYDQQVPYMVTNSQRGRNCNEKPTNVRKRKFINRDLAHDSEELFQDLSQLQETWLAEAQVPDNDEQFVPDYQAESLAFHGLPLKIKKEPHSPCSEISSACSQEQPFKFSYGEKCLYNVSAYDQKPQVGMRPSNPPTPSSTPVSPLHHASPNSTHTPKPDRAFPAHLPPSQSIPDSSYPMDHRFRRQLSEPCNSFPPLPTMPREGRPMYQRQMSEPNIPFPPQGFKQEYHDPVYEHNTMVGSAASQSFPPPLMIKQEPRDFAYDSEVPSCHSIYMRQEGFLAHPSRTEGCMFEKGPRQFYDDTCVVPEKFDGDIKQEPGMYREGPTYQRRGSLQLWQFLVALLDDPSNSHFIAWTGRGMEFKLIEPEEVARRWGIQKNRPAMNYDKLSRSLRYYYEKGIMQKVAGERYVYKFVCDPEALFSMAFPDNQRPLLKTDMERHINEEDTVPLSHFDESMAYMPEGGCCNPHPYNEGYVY
ETV5, sequence (P41161 whole entry): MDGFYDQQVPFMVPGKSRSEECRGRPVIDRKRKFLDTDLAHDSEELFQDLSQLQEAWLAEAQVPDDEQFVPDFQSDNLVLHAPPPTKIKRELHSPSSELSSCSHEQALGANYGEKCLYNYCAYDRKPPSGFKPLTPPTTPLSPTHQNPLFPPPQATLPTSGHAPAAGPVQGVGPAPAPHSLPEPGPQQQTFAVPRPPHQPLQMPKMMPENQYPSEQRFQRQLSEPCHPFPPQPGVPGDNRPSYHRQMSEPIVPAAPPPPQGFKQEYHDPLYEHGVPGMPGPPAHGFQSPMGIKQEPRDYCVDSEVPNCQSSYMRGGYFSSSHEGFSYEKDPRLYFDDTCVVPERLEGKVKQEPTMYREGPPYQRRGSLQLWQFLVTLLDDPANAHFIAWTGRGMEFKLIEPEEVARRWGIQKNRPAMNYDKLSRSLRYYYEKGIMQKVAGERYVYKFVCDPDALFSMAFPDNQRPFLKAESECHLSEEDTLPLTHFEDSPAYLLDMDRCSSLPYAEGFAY
CRX, sequence (O43186 whole entry): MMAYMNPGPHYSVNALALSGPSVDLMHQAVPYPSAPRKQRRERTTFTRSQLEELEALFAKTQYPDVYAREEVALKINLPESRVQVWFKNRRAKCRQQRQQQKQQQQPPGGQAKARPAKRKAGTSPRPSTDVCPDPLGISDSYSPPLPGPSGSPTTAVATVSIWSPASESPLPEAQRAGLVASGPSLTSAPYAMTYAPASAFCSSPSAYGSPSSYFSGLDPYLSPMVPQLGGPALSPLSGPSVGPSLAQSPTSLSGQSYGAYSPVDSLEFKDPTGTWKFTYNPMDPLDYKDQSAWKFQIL
ELF4, sequence (Q99607 whole entry): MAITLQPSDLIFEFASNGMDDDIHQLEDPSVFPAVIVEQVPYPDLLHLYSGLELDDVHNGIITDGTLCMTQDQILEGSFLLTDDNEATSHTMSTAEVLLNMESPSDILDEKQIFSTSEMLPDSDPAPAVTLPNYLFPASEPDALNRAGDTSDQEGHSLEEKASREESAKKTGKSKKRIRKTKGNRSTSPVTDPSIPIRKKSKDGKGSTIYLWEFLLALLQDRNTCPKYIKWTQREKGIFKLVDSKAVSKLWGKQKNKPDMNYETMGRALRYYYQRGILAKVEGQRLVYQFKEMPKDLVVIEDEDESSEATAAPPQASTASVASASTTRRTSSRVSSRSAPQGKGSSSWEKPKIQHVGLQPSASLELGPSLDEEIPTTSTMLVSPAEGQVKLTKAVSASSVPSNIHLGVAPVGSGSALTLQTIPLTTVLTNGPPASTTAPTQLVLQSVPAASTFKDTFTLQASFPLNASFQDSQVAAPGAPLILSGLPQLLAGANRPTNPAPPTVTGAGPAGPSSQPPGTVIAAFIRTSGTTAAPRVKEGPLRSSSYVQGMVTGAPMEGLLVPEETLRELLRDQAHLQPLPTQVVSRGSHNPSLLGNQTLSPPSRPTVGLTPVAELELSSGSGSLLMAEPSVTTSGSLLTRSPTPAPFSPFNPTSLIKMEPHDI
ETV6, sequence (P41212 whole entry): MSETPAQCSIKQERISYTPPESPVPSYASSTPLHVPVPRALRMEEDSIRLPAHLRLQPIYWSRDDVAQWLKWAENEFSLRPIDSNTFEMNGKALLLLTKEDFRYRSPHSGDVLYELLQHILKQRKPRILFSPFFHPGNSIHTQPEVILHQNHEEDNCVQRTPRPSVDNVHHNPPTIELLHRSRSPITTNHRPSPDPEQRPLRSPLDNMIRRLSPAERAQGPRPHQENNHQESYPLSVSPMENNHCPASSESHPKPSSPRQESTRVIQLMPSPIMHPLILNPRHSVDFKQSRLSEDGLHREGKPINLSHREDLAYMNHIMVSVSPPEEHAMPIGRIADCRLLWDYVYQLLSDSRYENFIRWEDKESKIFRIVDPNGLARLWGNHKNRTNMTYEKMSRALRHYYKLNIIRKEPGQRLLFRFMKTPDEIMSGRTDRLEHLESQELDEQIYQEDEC
HSF1, sequence (Q00613 whole entry): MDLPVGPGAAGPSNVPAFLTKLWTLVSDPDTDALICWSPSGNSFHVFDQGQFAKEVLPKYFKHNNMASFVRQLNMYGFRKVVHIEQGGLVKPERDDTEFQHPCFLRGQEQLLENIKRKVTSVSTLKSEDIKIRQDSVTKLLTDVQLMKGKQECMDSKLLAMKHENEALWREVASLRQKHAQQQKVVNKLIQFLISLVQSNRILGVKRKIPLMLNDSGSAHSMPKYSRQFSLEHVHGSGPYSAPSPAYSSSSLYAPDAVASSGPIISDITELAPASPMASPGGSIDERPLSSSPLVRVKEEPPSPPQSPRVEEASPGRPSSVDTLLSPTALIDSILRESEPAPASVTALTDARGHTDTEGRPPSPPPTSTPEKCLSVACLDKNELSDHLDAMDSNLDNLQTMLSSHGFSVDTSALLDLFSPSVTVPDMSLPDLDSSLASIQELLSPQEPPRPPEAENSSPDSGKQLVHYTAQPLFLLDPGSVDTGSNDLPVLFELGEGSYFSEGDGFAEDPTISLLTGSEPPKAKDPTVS

For CTCTGC, the binding signal with FEV is 1.5 fold enrichment (6-mer frequency, TF over GST control); with ETV5 it was 1.49 fold enrichment (6-mer frequency, TF over GST control); with HSF1, 1.25 fold enrichment (6-mer frequency, TF over GST control); with SPIC, 1.55 fold enrichment (6-mer frequency, TF over GST control); with ELF4, 1.61 fold enrichment (6-mer frequency, TF over GST control); in the experiment with ELK4 it was 1.86 fold enrichment (6-mer frequency, TF over GST control). The binding signal is 1.43 fold enrichment (6-mer frequency, TF over GST control) in the experiment with ETV2; 1.56 fold enrichment (6-mer frequency, TF over GST control) with ELF3; 1.2 fold enrichment (6-mer frequency, TF over GST control) in the experiment with CRX; 1.64 fold enrichment (6-mer frequency, TF over GST control) in the experiment with ETV1; 1.56 fold enrichment (6-mer frequency, TF over GST control) in the experiment with ERF; 1.52 fold enrichment (6-mer frequency, TF over GST control) with ETV3L. Moreover, the binding signal with ETS2 was 1.54 fold enrichment (6-mer frequency, TF over GST control); in the experiment with SPDEF it was 1.4 fold enrichment (6-mer frequency, TF over GST control); in the experiment with ETV7, 1.27 fold enrichment (6-mer frequency, TF over GST control); in the experiment with ELF5 it was 1.34 fold enrichment (6-mer frequency, TF over GST control); in the experiment with ETV3, 1.5 fold enrichment (6-mer frequency, TF over GST control); with ETV6, 1.27 fold enrichment (6-mer frequency, TF over GST control).
